Experimental data published in publication PMC5540273 (PLoS ONE, 2017).

What follows are compounds tested on AXL. Details: concentration: 1 μM, replicates: in singlicate; n = 1.
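Further: KINOMEscan kinase panel screen.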

Row | SMILES | %Inh [%]
1 | COc1cc(Nc2nccc(N3CCC(NS(=O)(=O)c4ccc(NC(C)=O)cc4)CC3)n2)cc(OC)c1OC [GSK1379825] | 14
2 | Cc1cc(-c2ccnc(Nc3cccc(C#N)c3)n2)cc(C)c1O [GSK1440913] | 51
3 | Cc1ccc(C)c(NC(=O)Nc2ccc(C)c(-c3ccc(C(=O)Nc4ccncc4)cc3)c2)c1 [GSK1398473] | 90
4 | CN(C)CCNS(=O)(=O)c1ccc(-c2ccnc3[nH]ccc23)cc1 [GSK977620] | 93.1
5 | O=C(Nc1n[nH]c2nc(-c3cccc(O)c3)ccc12)C1CC1 [SB-711805] | 12
6 | COc1cccc(C2=C(Nc3cccc(O)c3)C(=O)NC2=O)c1 [SB-390771] | 1
7 | CSc1ccc(NC2=C(c3ccc(Cl)cc3)C(=O)NC2=O)cc1 [SB-317658] | 10
8 | Cc1ccc(O)cc1Nc1ccnc2cc(-c3ccc(CN4CCCCC4)o3)ccc12 [GW557777] | 0
9 | Fc1cc(Cl)ccc1Nc1ccnc2cc(-c3ccc(CN4CCOCC4)o3)ccc12 [GW560109] | 40
10 | COC(=O)Nc1nc2ccc(Oc3ccc(NC(=O)Nc4cc(C(F)(F)F)ccc4F)cc3)cc2[nH]1.Cl [GW654607] | 97.3
11 | CN(c1ccc(NC(=O)N2CCN(CCCN3CCOCC3)CC2)cc1)c1ccnc(Nc2ccc(CS(C)(=O)=O)cc2)n1.Cl [GW830899] | 2
12 | CCn1c(-c2nonc2N)nc2c(-c3ccccc3)ncc(OCCCN)c21.O=C(O)C(F)(F)F.O=C(O)C(F)(F)F [GSK260205] | 0
13 | COc1cc(Nc2nccc(N3CCC(NC(=O)Nc4ccc5c(c4)OCO5)C3)n2)cc(OC)c1OC (stereo not shown) [GSK1379766] | 0
14 | Cc1ccc(NC(=O)c2ccnc(N3CCCCC3)c2)cc1-c1ccc(C(=O)NCC2CC2)cc1 [GW775610] | 31
15 | COC(=O)Nc1nc2ccc(Oc3ccc(CC(=O)Nc4cc(C(F)(F)F)ccc4F)cc3)cc2[nH]1 [GW680903] | 23
16 | COc1ccc(NC(=O)c2ccoc2)cc1-c1ccc(C(=O)NCC2CC2)cc1 [GW810437] | 0
17 | Cc1cccc(Nc2nc(NCCN)ncc2C(N)=O)c1 [GSK1292139] | 9
18 | Cl.N#CCc1ccc(Nc2nccc(Nc3ccc(Oc4ccccc4)cc3)n2)cc1 [GW639905] | 22
19 | Fc1cc(Cl)ccc1Nc1ccnc2cc(-c3ccc(CN4CCSCC4)o3)ccc12 [GW560106] | 33

Row | SMILES | %Inh [%]
20 | NCCC(NC(=O)c1cc(Br)c(-c2ccnc3[nH]ccc23)s1)c1ccccc1.O=C(O)C(F)(F)F.O=C(O)C(F)(F)F (stereo not shown) [GSK1307810] | 76
21 | O=C(O)C(F)(F)F.O=c1[nH]ccc2nc(N[C@@H]3CCNC3)nc(Nc3ccc4c(c3)S(=O)(=O)CC4)c12 [GSK2181306] | 100
22 | Cc1ccccc1CC(=O)N1CCc2cc(-c3cn(C)c4ncnc(N)c34)ccc21 [GSK2603346] | 98.7
23 | CCNC(=O)/C=C/c1n[nH]c2cc(Sc3ccccc3C(=O)NC)ccc12 | 76
24 | Nc1ncc(-c2ccc3nccc(-c4ccncc4)c3c2)cc1S(=O)(=O)N1CCCCC1 [GSK1693850] | 52
25 | CS(=O)(=O)c1cccc(CNc2nc(Nc3ccc4c(c3)CCC(=O)N4)ncc2C(F)(F)F)c1 | 23
26 | COc1ccc(C)c(Nc2ccnc(Nc3ccc(-c4cnc[nH]4)cc3)n2)c1.Cl [GW784041] | 0
27 | O=C(O)C(F)(F)F.O=c1[nH]ccc2nc(N[C@@H]3CCNC3)nc(Nc3cc(Cl)cc(Cl)c3)c12 [GSK2188764] | 92.1
28 | Cl.Cl.NC(CNC(=O)c1cc(Br)c(-c2ccnc3[nH]ccc23)s1)c1ccccc1 (stereo not shown) [GSK1322949] | 90.8
29 | COC(=O)Nc1nc2cc(Oc3ccc(NC(=O)Nc4cccc(SC)c4)cc3)ccc2[nH]1.Cl [GW697999] | 90.1
30 | CCOc1nccc(-c2c(-c3ccc(F)cc3)ncn2C2CCNCC2)n1 [SB-249175] | 54
31 | Cl.Cl.NCC(NC(=O)c1cc(-c2cccnc2)c(-c2ccnc3[nH]ccc23)s1)c1ccccc1 (stereo not shown) [GSK1323434] | 23
32 | Nc1ncnc2scc(-c3ccc(NC(=O)Cc4cc(F)ccc4F)cc3)c12.O=C(O)C(F)(F)F [SB-731254-M] | 36
33 | Cn1cc(-c2ccc3c(c2)CCN3C(=O)Cc2cc(F)cc(C(F)(F)F)c2)c2c(N)ncnc21 [GSK2635225] | 94
34 | COc1cccc2c(-c3ccncc3)c(-c3ccc(F)cc3)nn12 [GW468513] | 13
35 | COc1cccc(NC(=O)NCCNc2ccnc(Nc3ccc(F)cc3)n2)c1 [GSK1379879] | 3
36 | Cn1cc(-c2ccc3c(c2)CCN3C(=O)Cc2cc(F)cc(F)c2F)c2c(N)ncnc21 [GSK2634140] | 89
37 | CN(C)CCOc1ccc(-c2cc(-c3ccc(Cl)c(O)c3)c(-c3ccncc3)[nH]2)cc1.Cl.Cl [SB-684387] | 0
